The text below walks through data of ChEMBL document CHEMBL1157539, “Thousands of chemical starting points for antimalarial lead identification” (Nature, 2010).

SMILES strings stand for the structures.

Common to all, as to assay type: functional
Test [1] has as its system Plasmodium falciparum. Nature of the test: GSK_TCMDC: Inhibition of Plasmodium falciparum 3D7 in whole red blood cells, using parasite LDH activity as an index of growth. Test compounds present at 2uM.
For test [2], the system named is Plasmodium falciparum. Put plainly: GSK_TCMDC: Inhibition of Plasmodium falciparum Dd2 in whole red blood cells, using parasite LDH activity as an index of growth. Test compounds present at 2uM.
The test system of test [3] is HepG2. Nature of the test: GSK_TCMDC: Percent inhibition of human HepG2 cell line. Test compounds present at 10uM.

As for `Cc1ccccc1-c1cc(=O)c2cc(NC(=O)c3cccs3)ccc2o1`, the Inhibition was determined as 96% in test [1], 95% in test [2] and 22% in test [3].
The corresponding values for `N#Cc1cccc(NC(=O)Nc2ccc(CC(=O)N3CCc4cc(Cl)c(N5CCN(C/C=C/c6ccccc6)CC5)cc43)cc2)c1` are 91%, 61% and 0%.
The corresponding values for `COc1ccnc(NCCCNCc2cn(S(=O)(=O)c3ccccc3)c3ccccc23)c1` are 99%, 18% and 57%.
For `CN(C)CCOc1ccnc2ccc(NC(=O)Cc3ccc(-c4ccncc4)c4ccccc34)cc12`, in that order: 100%, 100% and 10%.
With `Clc1ccc2c(NN=Cc3ccccc3)ccnc2c1`, the Inhibition was determined as 100% in test [1], 94% in test [2] and 0% in test [3].
With `COc1cc(F)c2ncc(Cl)c([C@H](O)CN3CCC(NCc4ccc5c(n4)NC(=O)CO5)CC3)c2c1.Cl`, the values for the Inhibition in test [1], in test [2] and in test [3] were 99%, 99% and 14%, respectively.
Take `CCNc1cc(C(=O)N[C@@H](Cc2ccccc2Cl)[C@H](O)CNC2CCCCC2)cc(N2CCCCS2(=O)=O)c1.Cl`: the Inhibition in test [1] is given as 99%; in test [2], 97%; in test [3] it was 6%.
For `Cc1ccc(NC(=O)c2cccc(C#N)c2)cc1-c1ccc(C(=O)Nc2ccncc2)cc1`, the figures for the Inhibition in test [1], in test [2] and in test [3] were 94%, 64% and 38%, respectively.
For `CCNC(=O)c1ccc(-n2nc(C)cc2-c2ccccc2)cc1`, the Inhibition in test [1] is recorded as 89%; in test [2], 54%; in test [3], 11%.
As to `CCCc1cc(=O)[nH]c(-n2nc(C)cc2NC(=O)CC(c2ccccc2)c2ccccc2)n1`, the Inhibition worked out at 97% in test [1], 88% in test [2] and 39% in test [3].
The corresponding values for `COc1ccc(NC(=O)[C@H](Cc2ccccc2)Nc2cc(C)nc(NCCc3ccccn3)n2)cc1.O=C(O)C(F)(F)F` are 99%, 39% and 0%.
In the case of `COc1cc(Nc2ncc3c(C)nc(-c4cc5ccccc5[nH]4)n3n2)cc(OC)c1OC`, the Inhibition in test [1] is on record as 91%; in test [2], 65%; in test [3] it was 19%.
`CC1(C)CC(NC(=O)NC2CCN(Cc3ccccc3)CC2)CC(C)(CNC(=O)NC2CCN(Cc3ccccc3)CC2)C1` (stereo not given): the Inhibition amounted to 93% in test [1], 2% in test [2] and 10% in test [3].
On to `OC(CNC1CCCCC1)Cn1c2ccccc2c2ccccc21` (stereo not given), for which the Inhibition in test [1] is given as 97%; in test [2], 92%; in test [3], 11%.
As for `O=C(Nc1cccc(CN2CCN(C(=O)c3ccccc3)CC2)c1)c1ccco1.O=C(O)C(F)(F)F`, the Inhibition worked out at 95% in test [1], 42% in test [2] and 6% in test [3].
For the compound `COc1cc(Nc2ccnc3cc(-c4nccs4)ccc23)ccc1OCCCc1nc2ccccc2[nH]1.Cl`, the Inhibition is recorded as 100% in test [1], 68% in test [2] and 100% in test [3].
Turning to `COc1ccc(C(=O)CCC(=O)N(Cc2ccc(-c3ccc(CNCCc4ccc(S(C)(=O)=O)cc4)cn3)cc2)C2CCN(Cc3ccccc3)CC2)cc1F.O=C(O)C(F)(F)F`, the Inhibition in test [1] is on record as 99%; in test [2] it was 72%; in test [3], 20%.
The corresponding values for `COc1ccc2nc3cc(Cl)ccc3c(NCCN(C)C)c2c1` are 100%, 100% and 4%.
For `COc1c(C2CCN(CCCCNC(=O)c3ccc(-c4ccc(Cl)cc4)cc3)CC2)ccc2c1C(C)(C)CCC2(C)C`, in that order: 95%, 42% and 94%.
In the case of `O=C(Nc1ccc(-c2ccc(-c3nc4ccccc4[nH]3)s2)cc1)c1ccncc1`, the Inhibition is listed as 94% in test [1], 95% in test [2] and 21% in test [3].
For `O=C1C(C2CCC(c3ccc(Cl)cc3)CC2)=C2OCC3COC2(O3)c2ccccc21` (stereo not given), in that order: 98%, 97% and 7%.
In the case of `Clc1ccccc1CN1CCC(NCc2cccc(-n3ccnc3)c2)CC1.O=C(O)C(F)(F)F`, the Inhibition in test [1] was 100%; in test [2], 43%; in test [3], 6%.
Consider `CC(C)NCc1ccc(-c2ccc(-c3nc4cc(C(F)(F)F)ccc4[nH]3)cc2)cc1.O=C(O)C(F)(F)F`, for which the values for the Inhibition in test [1], in test [2] and in test [3] were 100%, 98% and 16%, respectively.
The corresponding values for `c1csc(-c2ccc3c(c2)CC(NCc2c[nH]c4cnccc24)C3)c1` (stereo not given) are 100%, 34% and 9%.
For `O=C(Nc1cccc(OC2CCN(Cc3ccccc3)CC2)c1)c1ccc(Cl)c(Cl)c1.O=C(O)C(F)(F)F`, in that order: 100%, 45% and 16%.
For the compound `O=C(CCCCCNC(=O)c1ccc(O)c(-c2cccc(C(F)(F)F)c2)c1)NCCN1CCCCC1`, the Inhibition in test [1] is given as 99%; in test [2], 0%; in test [3], 0%.
Turning to `CN1CCC(Oc2cc(NC(=O)Nc3ccc(-c4ccncc4)c(C(F)(F)F)c3)ccc2Cl)CC1`, the Inhibition is given as 100% in test [1], 92% in test [2] and 30% in test [3].
The corresponding values for `C#C[C@H]1O[C@@H](n2cnc3c(Nc4cc(Br)cc(C(F)(F)F)c4)ncnc32)[C@H](O)[C@@H]1O` are 94%, 56% and 21%.
On to `CCOC(=O)c1cc(=O)c2ccc(OCC#N)cc2o1`, for which the values for the Inhibition in test [1], in test [2] and in test [3] were 88%, 86% and 2%, respectively.
The corresponding values for `COc1ccccc1C1CCN(C2CCC(NC(=O)/C=C/c3ccc(F)c(F)c3)CC2)CC1` (stereo not given) are 94%, 9% and 49%.
For `O=C(NC1CC1)c1ccc(N2CCC(Cc3ccccc3)CC2)nc1.O=C(O)C(F)(F)F`, in that order: 95%, 92% and 13%.
As to `Cc1cc(=O)c(-c2ccc(OCc3ccc(OC(F)(F)F)cc3)cc2)c(C)[nH]1`, the Inhibition in test [1] is reported as 97%; in test [2], 92%; in test [3], 3%.
`O=C(Nc1ccc(Cl)cc1)Nc1ccc(Cn2ncc(N3CCCNCC3)c(Cl)c2=O)cc1.O=C(O)C(F)(F)F`: the values for the Inhibition in test [1], in test [2] and in test [3] were 85%, 11% and 49%, respectively.
For `Nc1c2c(nc3ccc(C(=O)Nc4ccc(Br)cc4)cc13)CCCC2`, in that order: 100%, 99% and 40%.
For `CCOc1ccc2nc3cc([N+](=O)[O-])ccc3c(N)c2c1`, in that order: 99%, 100% and 67%.
Turning to `O=C(Nc1cccc(-c2cccc(-c3nc4cc(F)ccc4[nH]3)c2)c1)c1ccncc1`, the results for the Inhibition in test [1], in test [2] and in test [3] were 92%, 24% and 28%, respectively.
Regarding `O=C(NCCSCc1c(F)cccc1Cl)c1cnc2c(c1)nc(-c1c[nH]c(-c3ccccc3)n1)n2CCc1c[nH]cn1`, the Inhibition in test [1] turned out to be 93%; in test [2], 45%; in test [3] it was 10%.
In the case of `CCCCCOc1ccc(C(=NC)N(CCCCC)CCCCC)c2ccccc12.I`, the Inhibition in test [1] amounted to 96%; in test [2], 80%; in test [3] it was 70%.
The corresponding values for `Cl.N#Cc1ccc2c(c1)CCN(CCC1CCC(NC(=O)c3cc4ccc(Cl)cc4[nH]3)CC1)C2` (stereo not given) are 100%, 0% and 5%.
In the case of `CCCC(CC)n1ccc2c3c(N)nc(N)nc3ccc21.CS(=O)(=O)O` (stereo not given), the results for the Inhibition in test [1], in test [2] and in test [3] were 94%, 97% and 67%, respectively.
As for `CS(=O)(=O)O.Nc1nc(NCC2CCC(CNS(=O)(=O)c3cccc4ccccc34)CC2)nc2ccccc12` (stereo not given), the figures for the Inhibition in test [1], in test [2] and in test [3] were 97%, 42% and 9%, respectively.
The corresponding values for `CCC(C)C(COC(=O)c1cc(OC)c(OC)c(OC)c1)N(C)CCN(C)C(COC(=O)c1cc(OC)c(OC)c(OC)c1)C(C)CC.Cl` (stereo not given) are 84%, 45% and 20%.
The corresponding values for `O=C(c1cc(-c2ccco2)n[nH]1)N1CCN(S(=O)(=O)c2ccc(Cl)cc2)CC1` are 96%, 95% and 0%.
For `Oc1ccc(CN2CCC(N3CCN(CCc4ccccc4)CC3)C(O)C2)cc1Cl` (stereo not given), in that order: 100%, 77% and 0%.
Take `COc1ccccc1CNC(=O)C(=O)Nc1c(-c2ccccc2)[nH]c2ccccc12`: the Inhibition in test [1] was 99%; in test [2], 91%; in test [3], 0%.
The corresponding values for `CCN(CC)CCN(Cc1ccc(-c2ccc(C(F)(F)F)cc2)cc1)C(=O)Cn1c(CCc2cccc(F)c2F)cc(=O)c(C)c1C.O=C(O)C(O)C(O)C(=O)O` are 97%, 87% and 35%.
For `CCOc1cc(C(=O)NCC2CCN(CC3CCCCC3)CC2)ccc1-c1nc2cc(Cl)ccc2[nH]1`, in that order: 98%, 59% and 14%.
The corresponding values for `COCCN(C)c1ccc(C(=O)Nc2ccccc2)cc1NS(=O)(=O)Cc1ccccc1.O=C(O)C(F)(F)F` are 92%, 47% and 2%.
For `Cc1[nH]c(C)c(-c2ccc(OCc3ccc(OC(F)(F)F)cc3)nc2)c(=O)c1Cl`, the Inhibition stood at 98% in test [1], 96% in test [2] and 3% in test [3].
The corresponding values for `CCOc1ccc2[nH]c(C)cc(=NN=Cc3cccc(C)n3)c2c1` are 99%, 73% and 6%.
Turning to `Cc1nc(-c2ccc(-c3ccc(C(=O)Nc4ccc(I)c(OCCN5CCCC5)c4)cc3)c(C)c2)no1.Cl`, the Inhibition in test [1] came out at 95%; in test [2] it was 35%; in test [3], 96%.
The corresponding values for `CCCCCCCc1c(C)nc2cc(OC)ccc2c1O` are 99%, 98% and 5%.
For `CCOC(=O)c1ccc(NC(=O)Nc2ccc(Cn3ncc(N4CCCNCC4)c(Cl)c3=O)cc2)cc1.O=C(O)C(F)(F)F`, in that order: 88%, 58% and 2%.
For `COc1ccc(Cl)cc1NC(=O)C(C)N1CCN(S(=O)(=O)c2ccccc2F)CC1` (stereo not given), in that order: 93%, 66% and 5%.
For `CN(C)C(C)(C)CN(Cc1ccc(-c2ccc(C(F)(F)F)cc2)cc1)C(=O)Cn1c(CCc2cccc(F)c2F)nc(=O)c2ccccc21.O=C(O)C(O)C(O)C(=O)O`, the Inhibition worked out at 95% in test [1], 67% in test [2] and 64% in test [3].

The term Inhibition denotes the relative decrease from the control value, in per cent. A high value points to a response far below the control.
